From PubChem BioAssay AID651956 (Broad Institute, 2012)
Measured potencies and affinities stand elsewhere. Records with an inconclusive call do not appear. Activity calls are given as the source filed them.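 The calls were made as follows: active = in every test run, a fitted half-maximal concentration for signal decrease at or below twice the highest tested concentration; inconclusive = runs disagree, flat 30 to 70% decrease, or poor fit; inactive = the rest.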

Experiment: miR-122 activators in hepatoma reporter cells, dose response, cell-based, Huh7 psiCHECK-miR122, Renilla luciferase, cherry-picked (AID 651956);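 also: Renilla luciferase from a miR-122 sensor reporter so lower signal means miR-122 activation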
Settings: 48 h; series mostly up to 35 µM

SMILES | outcome
CCNC(=O)Nc1ccc2c(c1)C(=O)N(C)[C@H]1CC[C@H](CC(=O)NCCN3CCCC3)O[C@@H]1CO2 | inactive
COCC(=O)N1[C@H](CO)[C@H]2c3ccccc3N(C(=O)c3ccccc3F)C[C@H]21 | inactive
C[C@H]1CN([C@@H](C)CO)S(=O)(=O)c2ccc(-c3ccccc3F)cc2O[C@@H]1CN(C)Cc1cccnc1 | inactive
CCNC(=O)C[C@H]1CC[C@@H]2[C@@H](COc3ccc(NC(=O)c4cccc(C(F)(F)F)c4)cc3C(=O)N2C)O1 | inactive
CCNC(=O)C[C@H]1CC[C@H]2[C@H](COc3ccc(NC(=O)Nc4cccc(OC)c4)cc3C(=O)N2C)O1 | inactive
C[C@H](CO)N1C[C@H](C)[C@H](CN(C)Cc2ccccc2)Oc2cc(/C=C/c3ccccc3)ccc2S1(=O)=O | inactive
C/C=C/c1ccc([C@H]2[C@@H](CO)N(C(=O)CC)[C@H]2CNC(=O)CC)cc1 | inactive
O=C(NC[C@@H]1[C@@H](c2ccccc2)[C@H](CO)N1C(=O)C1CCC1)NC1CCCC1 | inactive
COC(=O)c1c(N)nc(C)n1-c1ccc(OC)cc1 | inactive
CN1C(=O)c2cc(NC(=O)c3ccc(C(F)(F)F)cc3)ccc2OC[C@@H]2O[C@@H](CC(=O)NCc3ccc4c(c3)OCO4)CC[C@H]21 | inactive
CNC(=O)C[C@@H]1CC[C@@H]2[C@H](COc3ccc(NC(=O)c4cccc(OC)c4)cc3C(=O)N2C)O1 | inactive
COCCNC(=O)C[C@H]1CC[C@@H]2[C@H](COc3ccc(NC(=O)C4CCOCC4)cc3C(=O)N2C)O1 | inactive
